The entries come from a sample that favours hits as a whole.
ST2 inh – inhibitors of human ST2 (IL1RL1) binding to IL-33; Q01638; AlphaLISA ST2-Fc/biotin-IL-33 interaction, 1 h; inhibition, % for hits at 17 µM; hit rate 2.3% among 78,000; in the data active means inhibition above about 30%
Target sequence (Q01638 whole entry, looked up): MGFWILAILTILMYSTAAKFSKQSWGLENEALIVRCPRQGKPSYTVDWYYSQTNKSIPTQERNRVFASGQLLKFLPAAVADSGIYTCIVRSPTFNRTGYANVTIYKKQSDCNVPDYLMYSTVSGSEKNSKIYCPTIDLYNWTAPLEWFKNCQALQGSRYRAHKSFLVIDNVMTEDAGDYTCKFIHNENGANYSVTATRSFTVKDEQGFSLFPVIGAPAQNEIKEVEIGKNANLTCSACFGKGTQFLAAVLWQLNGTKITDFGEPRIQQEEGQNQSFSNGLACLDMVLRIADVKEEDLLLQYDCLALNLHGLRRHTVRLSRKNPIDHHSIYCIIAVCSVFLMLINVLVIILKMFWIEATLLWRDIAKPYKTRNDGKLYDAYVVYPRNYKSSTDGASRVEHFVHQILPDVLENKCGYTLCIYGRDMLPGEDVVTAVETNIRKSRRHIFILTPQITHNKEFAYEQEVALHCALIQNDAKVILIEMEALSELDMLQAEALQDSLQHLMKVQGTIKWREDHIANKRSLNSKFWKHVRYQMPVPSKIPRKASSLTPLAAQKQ
An asterisk follows results filed as active; i = inactive; ! = repeats disagree.

SMILES	ST2 inh
CC1NC(=O)NC1CCCCC(=O)O (stereo not drawn)	46%*
Cc1csc(SCC(=O)N2CCC3(CC2)NCCNC3=O)n1	i
CC1=C(C(=O)Nc2cccnc2)C(c2ccncc2)n2ncnc2N1 (stereo not drawn)	i
COc1ccc(-c2nnc(/C=C/c3ccccc3)o2)cc1	i
CCOc1ccc(/C=C2\SC(N3CC(C)OC(C)C3)=NC2=O)cc1OC (stereo not drawn)	i
CCc1nnc(NC(=O)CSc2n[nH]c(CC(C)C)n2)s1	i
Cn1c(=O)c2nc3ccc(N)cc3nc2n(C)c1=O	i
COc1c(F)cccc1C(=O)N(C)C(C)c1nc(C)sc1C (stereo not drawn)	i
COc1ccccc1S(=O)(=O)N[C@@H]1C[C@@H](CO)N(C)C1	i
CC1(C)CC(=O)C2=C(C1)OC(N)=C(C#N)C2c1ccccc1OC(=O)c1ccccc1Cl (stereo not drawn)	i
O=c1oc(-c2ccccc2)nc2ccc(Cl)cc12	i
COc1ccc(-c2csc(NC(=O)c3cc(=O)c4ccccc4o3)n2)cc1	i
CC1=NN(c2ccc(Br)cc2)C(=O)/C1=C\c1ccc(N(C)C)c([N+](=O)[O-])c1	i
Cc1ccc(Cl)cc1NC(=O)c1ccc([N+](=O)[O-])c(C)c1	i
Cc1[nH]c2ccccc2c1C(=O)CCC(=O)O	i
COC(=O)CN1C(=O)N(CCc2ccccc2)C2(CCN(Cc3nc4ccccc4n3C)CC2)C1=O	i
CC(=O)Nc1ccc(S(=O)(=O)Nc2ccccc2Cl)cc1	i
Cc1ccc(-c2csc(/C(C#N)=C/c3ccco3)n2)cc1	63%*
O=C(COc1ccc(Br)cc1)Nc1ccc(-c2nc3ncccc3o2)cc1	33%*
COc1ccc(-c2csc(/C(C#N)=C/c3ccc(Br)o3)n2)cc1	42%*
COc1ccc(-c2cc(N3CCN(S(C)(=O)=O)CC3)ncn2)cc1	i
COc1nc(N(C)C)nc(N(C)C)n1	i
COc1ccccc1NC(=O)C(C(C)C)N1C(=O)c2ccccc2C1=O (stereo not drawn)	i
Cc1ccc(-c2csc(NC(=O)CCCC(=O)O)n2)c(C)c1	i
CN1CCN(C(=O)CN2C(=O)S/C(=C/c3ccccc3)C2=O)CC1	i
SMILES	ST2 inh
OCCN(CCO)c1ncnc2c1cnn2-c1ccc(Cl)cc1	i
O=S(=O)(c1ccc(-c2ccccc2)cc1)N1CCSC1c1ccccc1 (stereo not drawn)	i
O=C(CN1C(=O)/C(=C\c2ccc(Cl)cc2)Sc2ccccc21)NCc1ccccn1	42%*
Cc1cc(C)n(CC(O)Cn2c(C)c(C)c3ccccc32)n1 (stereo not drawn)	i
Cc1ccccc1-c1cccc(C(=O)N2CCOC3(CNCCOC3)C2)c1 (stereo not drawn)	i
O=S(=O)(NC[C@H]1O[C@@H](CO)[C@@H](O)[C@H]1N1CCCC1)c1ccc(F)cc1	i
CCN(CC)c1ccc(C2C(C(=O)Nc3cc(C)ccn3)=C(C)NC3=C2C(=O)CC(C)(C)C3)cc1 (stereo not drawn)	i
CC1(C)CC(=O)C2=C(C1)Nc1ccccc1NC2c1c(Cl)cccc1Cl (stereo not drawn)	i
CS(=O)(=O)N[C@H]1CO[C@H]2[C@@H]1OC[C@@H]2Nc1nccc(-c2ccco2)n1	i
COc1ccc(-c2csc(/C(C#N)=C/c3cccc(F)c3)n2)cc1	43%*
O=C(CSc1ccccn1)Nc1ccc(Br)c2cccnc12	i
CC(C)C(Nc1ccc(C(F)(F)F)cc1[N+](=O)[O-])C(=O)O (stereo not drawn)	i
CN(C)CC(NCc1cn[nH]c1-c1ccc(F)cc1)c1ccccc1 (stereo not drawn)	i
COc1ccc(/C=C2/C(=O)N=C(N)N2C)cc1OC	i
O=C(CC1CCCCC1)Nc1ccc2c(c1)OCO2	i
Fc1ccccc1OCCCn1ccnc1	i
CCOC(=O)C1C(=O)C=C(c2cccs2)CC1c1ccccc1OCC (stereo not drawn)	i
CS(=O)(=O)c1cccc(C(=O)N2CCC(Cc3cccc(C(N)=O)c3)C2)c1 (stereo not drawn)	i
CCN1CCCC1CNc1ncnc(N)c1[N+](=O)[O-] (stereo not drawn)	i
CCCOC(=O)C1=C(C)NC2=C(C(=O)C(C(=O)OC)C(C)C2)C1c1ccc(OC)cc1OC (stereo not drawn)	i
CCC(C)NC(=O)CSc1nc2nc(C)c(Cc3cccc(C)c3)c(C)n2n1 (stereo not drawn)	i
Cn1c(COc2ccc(C(C)(C)C)cc2)nc2ccccc21	i
O=[N+]([O-])c1cc(C(F)(F)F)ccc1N1CCN(c2ccc([N+](=O)[O-])c3cccnc23)CC1	45%*
CN(c1ccccc1)c1ccc(/C=C/[N+](=O)[O-])cc1	50%*
CCN(CC)C(=O)c1sc(NC(=O)c2ccc3c(c2)OCO3)c(C(=O)OC(C)C)c1C	i
SMILES	ST2 inh
COc1cc(CN(C)C2CCN(C)CC2)cc([N+](=O)[O-])c1O	i
CSc1nc2nc3c(cc2c(=O)n1-c1ccccc1C)COC(C)(C)C3	i
Cc1ccc2nc(-c3ccc(N)cc3O)oc2c1	34%*
COc1cccc(C(=O)ON=C2C=CC(=O)C=C2)c1	i
CCC(C)N(Cc1ccncc1)C(=O)c1cccc(-c2noc(C)n2)c1 (stereo not drawn)	i
Cc1ccc(NC(=O)CCC(=O)O)c(C)c1	i
O=C1CSC(c2cccnc2)N1c1ccc(Cl)c(Cl)c1 (stereo not drawn)	i
O=C(Nc1ccc(S(=O)(=O)N2CCCC2)cc1)C(F)(F)F	i
CN(C)C=Nc1nnc(SCC(=O)Nc2ccc(S(=O)(=O)N=CN(C)C)cc2)s1	i
CC(C)c1ccc(NC(=O)c2ccccc2[N+](=O)[O-])cc1	i
O=C(COc1ccc([N+](=O)[O-])cc1)Nc1ccc(S(=O)(=O)N2CCCC2)cc1	i
COc1cccc(OC)c1C(=O)Nc1ccc([N+](=O)[O-])cc1	i
Cc1ccc(-c2csc(/C(C#N)=C/c3cccs3)n2)cc1	64%*
Cc1cc(NC(=O)c2cc(-c3ccc(Cl)c(Cl)c3)on2)no1	i
O=C1NC(=Nc2ccccc2)S/C1=C/c1ccccn1	i
c1ccc2c(CN3CCCCC3CCn3ccnc3)ccnc2c1 (stereo not drawn)	i
Clc1cccc(-c2nccn2CCc2cccnc2)c1	i
COc1ccc(N2CCN(CCCNC(=O)c3cccn3-c3nnc(N4CCCCC4)s3)CC2)cc1	31%*
Cc1cccc(NC(=O)c2ccc([N+](=O)[O-])cc2Cl)c1	31%*
CCc1cn[nH]c1C1CCN(C(=O)c2cc(C(C)=O)c(C)[nH]c2=O)CC1	i
CC(=O)NC(=Nc1nc(C)c2cc(C)ccc2n1)NC(C)=O	i
N#C/C(=C\c1cc(Cl)ccc1O)c1nc2ccccc2[nH]1	35%*
COc1cccc(C2CCN2C(=O)CC(=O)Nc2ccc(C)cc2)c1 (stereo not drawn)	31%*
CCN1C(C(=O)c2ccccc2)=C(Nc2ccccc2C)c2ccccc2S1(=O)=O	31%*
C#C[C@@](CCN1CCCCC1)(OC)c1ccccc1	i
SMILES	ST2 inh
CCC1(C)Cc2c(sc3nc(SC)n(-c4ccc(OC)cc4)c(=O)c23)CO1 (stereo not drawn)	i
CC(C)c1ccc(NC(=O)O[C@@H]2CO[C@H]3[C@@H]2OC[C@@H]3NC(=S)Nc2ccccc2)cc1	i
COc1cc2c(cc1OC)C(C(=O)NCc1ccc(F)cc1)C(c1ccccc1F)N(C)C2=O (stereo not drawn)	i
COc1ccc(C2Nc3ccccc3NC3=C2C(=O)CCC3)c(OC)c1 (stereo not drawn)	i
Cc1ccc(-c2nc3cnccn3c2Nc2ccc3c(c2)OCO3)o1	i
COCCCNC(=O)c1cccn2c(=O)c3cc4ccccc4cc3nc12	30%*

Compound activity (PubChem)
